{
  "source": "PubChem BioAssay (Tox21)",
  "note": "A number with no mark means an inactive call. Activity calls are given as the source filed them. Calls follow the shape of the dose curve; as a rule, active = well fitted curve in the direction sought with a large enough effect in the repeat runs; inconclusive = weak or mixed curves; inactive = flat fitted curve, though single readings scatter. % is scaled to controls: 0 for no effect and ±100 for the full control effect.",
  "data": [
    {"assay": "qHTS assay to test for compound auto fluorescence at 590 nm (red) in HEK293 cells (AID 720679)", "conditions": "red autofluorescence 540/590 nm; series mostly up to 91.3 µM; fluorescence, % of fluorescent control: at the top concentration", "procedure,_shortened": "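HEK293 cells (2,000/well, 10% dialyzed FBS) attached 4-5 hr, then dosed with compound or DMSO and incubated overnight at 37C, 5% CO2. Red fluorescence read at 540/590 nm, Rose Bengal sodium as reference fluorophore.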", "values": [
      {"smiles": "N[C@@H](Cc1cc(I)c(O)c(I)c1)C(=O)O", "fluorescence, % of fluorescent control": "0.0436% [at 46 µM]"},
      {"smiles": "CCCCCCCC/C=C\\CCCCCCCC(=O)OCCO", "fluorescence, % of fluorescent control": "0.0502% [at 95.7 µM]"},
      {"smiles": "COc1ccc(CCN(C)CCCN2CCc3cc(OC)c(OC)cc3CC2=O)cc1OC", "fluorescence, % of fluorescent control": "0.0636% [at 46 µM]"},
      {"smiles": "CC(C)(C)C1(CCc2ccc(Cl)cc2)CO1", "note": "(centres undefined)", "fluorescence, % of fluorescent control": "-0.245%"},
      {"smiles": "CC(=O)C(C)=O", "fluorescence, % of fluorescent control": "-0.491%"},
      {"smiles": "O=C(O)c1ccc(O)cc1O", "fluorescence, % of fluorescent control": "0.169%"},
      {"smiles": "COC1CCC=CO1", "note": "(centres undefined)", "fluorescence, % of fluorescent control": "-0.0586%"},
      {"smiles": "CCN(CC)CCOC(=O)C(c1ccccc1)c1ccccc1", "fluorescence, % of fluorescent control": "-0.167% [at 46 µM]"},
      {"smiles": "Cc1cccc2sc(N)nc12", "fluorescence, % of fluorescent control": "-0.337% [at 95.7 µM]"},
      {"smiles": "CC(=O)OCC(=O)[C@@]1(OC(C)=O)[C@@H](C)C[C@H]2[C@@H]3C[C@H](F)C4=CC(=O)C=C[C@]4(C)[C@@]3(F)[C@@H](O)C[C@@]21C", "fluorescence, % of fluorescent control": "0.0894% [at 46 µM]"},
      {"smiles": "COc1ccc(C(=O)NCc2ccc(OCCN(C)C)cc2)cc1OC", "fluorescence, % of fluorescent control": "-0.504% [at 46 µM]"},
      {"smiles": "CC[C@@H](CO)NCCN[C@@H](CC)CO", "fluorescence, % of fluorescent control": "-0.143% [at 18.6 µM]"},
      {"smiles": "COc1ccc(N)c([N+](=O)[O-])c1", "fluorescence, % of fluorescent control": "-0.0072%"},
      {"smiles": "Cc1ccc2c(c1[N+](=O)[O-])C(=O)c1ccccc1C2=O", "fluorescence, % of fluorescent control": "-0.55% [at 46 µM]"},
      {"smiles": "CC(=O)N[C@@H](Cc1ccc(O)cc1)C(=O)O", "fluorescence, % of fluorescent control": "-0.0085% [at 46 µM]"},
      {"smiles": "Cc1cn([C@H]2C[C@H](F)[C@@H](CO)O2)c(=O)[nH]c1=O", "fluorescence, % of fluorescent control": "0.0506% [at 46 µM]"},
      {"smiles": "C1=CCC2CC=CC2C1", "note": "(centres undefined)", "fluorescence, % of fluorescent control": "-0.234%"},
      {"smiles": "c1ccc(CNc2ncnc3c2ncn3C2CCCCO2)cc1", "note": "(centres undefined)", "fluorescence, % of fluorescent control": "0.14%"},
      {"smiles": "CCCCCc1ccco1", "fluorescence, % of fluorescent control": "-0.161%"},
      {"smiles": "CCCCC(CC)COS(=O)(=O)O", "note": "(centres undefined)", "outcome": "inactive"},
      {"smiles": "CC1CCCO1", "note": "(centres undefined)", "fluorescence, % of fluorescent control": "0.628%"},
      {"smiles": "c1ccc(CCCc2ccncc2)cc1", "fluorescence, % of fluorescent control": "0.183%"},
      {"smiles": "CC(C)(C(=O)c1cccnc1)c1cccnc1", "fluorescence, % of fluorescent control": "-0.175% [at 18.6 µM]"},
      {"smiles": "SCCc1cnccn1", "fluorescence, % of fluorescent control": "0.0873%"},
      {"smiles": "O=C1NC(=O)c2cccc3cccc1c23", "fluorescence, % of fluorescent control": "0.248%"},
      {"smiles": "CC1CCCC(=O)C1=O", "note": "(centres undefined)", "fluorescence, % of fluorescent control": "-0.045%"},
      {"smiles": "CCC1CCC(CCC(=O)O)C1", "note": "(centres undefined)", "fluorescence, % of fluorescent control": "-0.0573% [at 95.7 µM]"},
      {"smiles": "BrC(Br)C(Br)Br", "fluorescence, % of fluorescent control": "0.21%"},
      {"smiles": "O=c1[nH]c2cc(C(F)(F)F)c(N3CCOCC3)cc2n(CP(=O)(O)O)c1=O", "fluorescence, % of fluorescent control": "-0.0491% [at 46 µM]"},
      {"smiles": "Cc1c(C2(c3cc(Br)c(O)c(Br)c3C)OS(=O)(=O)c3ccccc32)cc(Br)c(O)c1Br", "fluorescence, % of fluorescent control": "-0.248%"},
      {"smiles": "O=C(O)CN1C(=O)c2cccc3cccc(c23)C1=O", "fluorescence, % of fluorescent control": "-0.622% [at 46 µM]"},
      {"smiles": "CCCCCC", "fluorescence, % of fluorescent control": "-0.0054%"},
      {"smiles": "O=C(O)c1cccc(C[C@@H]2COc3ccc(OCc4nc5cc(F)ccc5s4)cc3[C@@H]2O)c1", "fluorescence, % of fluorescent control": "0.296%"},
      {"smiles": "COC(OC)OC", "fluorescence, % of fluorescent control": "0.34%"},
      {"smiles": "O=C(O)CCC(=O)OC[C@@H](NC(=O)C(Cl)Cl)[C@H](O)c1ccc([N+](=O)[O-])cc1", "fluorescence, % of fluorescent control": "0.12% [at 46 µM]"},
      {"smiles": "CC(O)Cn1cnc2c1c(=O)n(C)c(=O)n2C", "note": "(centres undefined)", "fluorescence, % of fluorescent control": "0.0437% [at 18.6 µM]"},
      {"smiles": "CCCOC(=O)c1c(Cl)c(Cl)c(Cl)c(Cl)c1C(=O)OCCC", "fluorescence, % of fluorescent control": "0.284%"}
    ]},
    {"assay": "qHTS assay to test for compound auto fluorescence at 535 nm (green) in HEK293 cells (AID 720680)", "conditions": "green autofluorescence 485/535 nm; series mostly up to 91.3 µM; fluorescence, % of fluorescein: at the top concentration", "values": [
      {"smiles": "N[C@@H](Cc1cc(I)c(O)c(I)c1)C(=O)O", "fluorescence, % of fluorescein": "-0.0041% [at 46 µM]"},
      {"smiles": "CCCCCCCC/C=C\\CCCCCCCC(=O)OCCO", "fluorescence, % of fluorescein": "0.0348% [at 95.7 µM]"},
      {"smiles": "COc1ccc(CCN(C)CCCN2CCc3cc(OC)c(OC)cc3CC2=O)cc1OC", "fluorescence, % of fluorescein": "-0.348% [at 46 µM]"},
      {"smiles": "CC(C)(C)C1(CCc2ccc(Cl)cc2)CO1", "note": "(centres undefined)", "fluorescence, % of fluorescein": "-0.132%"},
      {"smiles": "CC(=O)C(C)=O", "fluorescence, % of fluorescein": "-0.131%"},
      {"smiles": "O=C(O)c1ccc(O)cc1O", "fluorescence, % of fluorescein": "0.0426%"},
      {"smiles": "COC1CCC=CO1", "note": "(centres undefined)", "fluorescence, % of fluorescein": "0.0075%"},
      {"smiles": "CCN(CC)CCOC(=O)C(c1ccccc1)c1ccccc1", "fluorescence, % of fluorescein": "0.0168% [at 46 µM]"},
      {"smiles": "Cc1cccc2sc(N)nc12", "fluorescence, % of fluorescein": "-0.0803% [at 95.7 µM]"},
      {"smiles": "CC(=O)OCC(=O)[C@@]1(OC(C)=O)[C@@H](C)C[C@H]2[C@@H]3C[C@H](F)C4=CC(=O)C=C[C@]4(C)[C@@]3(F)[C@@H](O)C[C@@]21C", "fluorescence, % of fluorescein": "-0.0069% [at 46 µM]"},
      {"smiles": "COc1ccc(C(=O)NCc2ccc(OCCN(C)C)cc2)cc1OC", "fluorescence, % of fluorescein": "0.108% [at 46 µM]"},
      {"smiles": "CC[C@@H](CO)NCCN[C@@H](CC)CO", "fluorescence, % of fluorescein": "-0.0101% [at 18.6 µM]"},
      {"smiles": "COc1ccc(N)c([N+](=O)[O-])c1", "fluorescence, % of fluorescein": "0.0113%"},
      {"smiles": "Cc1ccc2c(c1[N+](=O)[O-])C(=O)c1ccccc1C2=O", "fluorescence, % of fluorescein": "0.0697% [at 46 µM]"},
      {"smiles": "CC(=O)N[C@@H](Cc1ccc(O)cc1)C(=O)O", "fluorescence, % of fluorescein": "0.0505% [at 46 µM]"},
      {"smiles": "Cc1cn([C@H]2C[C@H](F)[C@@H](CO)O2)c(=O)[nH]c1=O", "fluorescence, % of fluorescein": "0.0247% [at 46 µM]"},
      {"smiles": "C1=CCC2CC=CC2C1", "note": "(centres undefined)", "fluorescence, % of fluorescein": "0.0966%"},
      {"smiles": "c1ccc(CNc2ncnc3c2ncn3C2CCCCO2)cc1", "note": "(centres undefined)", "fluorescence, % of fluorescein": "-0.0058%"},
      {"smiles": "CCCCCc1ccco1", "fluorescence, % of fluorescein": "0.0111%"},
      {"smiles": "CCCCC(CC)COS(=O)(=O)O", "note": "(centres undefined)", "outcome": "inactive"},
      {"smiles": "CC1CCCO1", "note": "(centres undefined)", "fluorescence, % of fluorescein": "0.0411%"},
      {"smiles": "c1ccc(CCCc2ccncc2)cc1", "fluorescence, % of fluorescein": "0.0396%"},
      {"smiles": "CC(C)(C(=O)c1cccnc1)c1cccnc1", "fluorescence, % of fluorescein": "0.0635% [at 18.6 µM]"},
      {"smiles": "SCCc1cnccn1", "fluorescence, % of fluorescein": "-0.0555%"},
      {"smiles": "O=C1NC(=O)c2cccc3cccc1c23", "fluorescence, % of fluorescein": "-0.119%"},
      {"smiles": "CC1CCCC(=O)C1=O", "note": "(centres undefined)", "fluorescence, % of fluorescein": "-0.0673%"},
      {"smiles": "CCC1CCC(CCC(=O)O)C1", "note": "(centres undefined)", "fluorescence, % of fluorescein": "-0.0002% [at 95.7 µM]"},
      {"smiles": "BrC(Br)C(Br)Br", "fluorescence, % of fluorescein": "0.0859%"},
      {"smiles": "O=c1[nH]c2cc(C(F)(F)F)c(N3CCOCC3)cc2n(CP(=O)(O)O)c1=O", "fluorescence, % of fluorescein": "0.0032% [at 46 µM]"},
      {"smiles": "Cc1c(C2(c3cc(Br)c(O)c(Br)c3C)OS(=O)(=O)c3ccccc32)cc(Br)c(O)c1Br", "fluorescence, % of fluorescein": "-0.802%"},
      {"smiles": "O=C(O)CN1C(=O)c2cccc3cccc(c23)C1=O", "fluorescence, % of fluorescein": "-0.0449% [at 46 µM]"},
      {"smiles": "CCCCCC", "fluorescence, % of fluorescein": "0.0199%"},
      {"smiles": "O=C(O)c1cccc(C[C@@H]2COc3ccc(OCc4nc5cc(F)ccc5s4)cc3[C@@H]2O)c1", "fluorescence, % of fluorescein": "0.115%"},
      {"smiles": "COC(OC)OC", "fluorescence, % of fluorescein": "0.113%"},
      {"smiles": "O=C(O)CCC(=O)OC[C@@H](NC(=O)C(Cl)Cl)[C@H](O)c1ccc([N+](=O)[O-])cc1", "fluorescence, % of fluorescein": "0.0194% [at 46 µM]"},
      {"smiles": "CC(O)Cn1cnc2c1c(=O)n(C)c(=O)n2C", "note": "(centres undefined)", "fluorescence, % of fluorescein": "-0.0718% [at 18.6 µM]"},
      {"smiles": "CCCOC(=O)c1c(Cl)c(Cl)c(Cl)c(Cl)c1C(=O)OCCC", "fluorescence, % of fluorescein": "-0.0764%"}
    ]}
  ]
}
